Composite z-score and z-score data for 5 compounds are collected here from PubChem BioAssay.

The source made the active and inactive calls. Unless noted, how the calls were made is not given here.

Test [1] in a line: anti-His antibody binders, primary screen, artefact control for SMM control protein annotation, biochemical, small-molecule microarray, 635 nm fluorescence (AID 1128).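 Further: score merges feature fluorescence with signal-to-noise for each printed compound spot.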 Conditions: anti-His Alexa647 antibody binding, higher = more signal.
Test [2] relates to Human papillomavirus type 1a E7 protein (residues 1-88). Briefly: HPV1a E7 small-molecule binders, primary screen, biochemical, small-molecule microarray, residues 1-88, 635 nm (AID 1129). Conditions: small-molecule microarray binding, fluorescence 635 nm; higher = more signal.
For test [3], the target named is Focal adhesion kinase 1 (Homo sapiens) (UniProt Q05397). Briefly: small-molecule microarray binders of FAK, primary screen, biochemical, 635/667 nm fluorescence, BSA, DTT (AID 1130).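 Further: composite of spot emission at 667 nm and signal to noise over triplicate slides.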 As to conditions: PTK2 binding, 635 nm fluorescence, higher = more signal.
Chain of Focal adhesion kinase 1 (Homo sapiens) (Q05397 whole entry, looked up): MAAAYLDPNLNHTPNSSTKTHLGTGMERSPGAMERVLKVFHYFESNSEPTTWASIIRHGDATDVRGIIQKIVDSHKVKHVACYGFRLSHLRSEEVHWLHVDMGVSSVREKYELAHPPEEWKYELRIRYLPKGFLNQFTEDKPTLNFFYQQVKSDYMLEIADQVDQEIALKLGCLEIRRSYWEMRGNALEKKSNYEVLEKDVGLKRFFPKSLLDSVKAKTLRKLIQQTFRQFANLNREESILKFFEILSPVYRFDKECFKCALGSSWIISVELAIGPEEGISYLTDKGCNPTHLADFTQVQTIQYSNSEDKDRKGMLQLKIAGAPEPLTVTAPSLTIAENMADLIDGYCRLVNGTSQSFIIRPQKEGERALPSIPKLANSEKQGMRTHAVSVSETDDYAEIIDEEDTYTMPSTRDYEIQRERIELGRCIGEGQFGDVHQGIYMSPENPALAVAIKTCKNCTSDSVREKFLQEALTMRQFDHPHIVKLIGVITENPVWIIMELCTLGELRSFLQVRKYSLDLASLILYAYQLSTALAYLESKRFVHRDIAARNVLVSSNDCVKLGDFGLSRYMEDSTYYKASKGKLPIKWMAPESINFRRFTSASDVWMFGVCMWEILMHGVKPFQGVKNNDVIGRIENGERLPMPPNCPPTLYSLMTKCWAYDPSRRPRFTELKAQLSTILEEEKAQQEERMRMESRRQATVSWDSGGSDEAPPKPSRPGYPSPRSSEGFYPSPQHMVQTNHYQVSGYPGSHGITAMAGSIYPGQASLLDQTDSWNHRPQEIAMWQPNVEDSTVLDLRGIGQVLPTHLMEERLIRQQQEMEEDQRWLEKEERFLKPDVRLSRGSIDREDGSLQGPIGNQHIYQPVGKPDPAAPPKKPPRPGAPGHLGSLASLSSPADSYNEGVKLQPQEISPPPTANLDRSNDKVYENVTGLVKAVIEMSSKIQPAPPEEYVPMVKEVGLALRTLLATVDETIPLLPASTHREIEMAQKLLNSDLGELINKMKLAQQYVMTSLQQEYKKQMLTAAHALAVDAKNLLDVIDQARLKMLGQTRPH
Test [4] concerns Fibrinogen (Alexa647-labelled). As to the kind of experiment: fibrinogen binders on compound microarrays, profiling panel, artefact control for SMM control-protein annotation, biochemical, small-molecule microarray, 635/667 nm fluorescence (AID 1131).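 Further: z-score merges 667 nm fluorescence with per-spot signal-to-noise over triplicate slides.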 As to conditions: fibrinogen-A647 binding fluorescence, higher = more signal.
In test [5] the target is Follistatin (Homo sapiens) (UniProt P19883). As to the kind of experiment: follistatin binders on small-molecule microarrays, primary screen, biochemical, small-molecule microarray, 635/667 nm fluorescence (AID 1132). Conditions: FST binding, 635 nm fluorescence, higher = more signal.
Chain of Follistatin (Homo sapiens) (P19883 whole entry, looked up): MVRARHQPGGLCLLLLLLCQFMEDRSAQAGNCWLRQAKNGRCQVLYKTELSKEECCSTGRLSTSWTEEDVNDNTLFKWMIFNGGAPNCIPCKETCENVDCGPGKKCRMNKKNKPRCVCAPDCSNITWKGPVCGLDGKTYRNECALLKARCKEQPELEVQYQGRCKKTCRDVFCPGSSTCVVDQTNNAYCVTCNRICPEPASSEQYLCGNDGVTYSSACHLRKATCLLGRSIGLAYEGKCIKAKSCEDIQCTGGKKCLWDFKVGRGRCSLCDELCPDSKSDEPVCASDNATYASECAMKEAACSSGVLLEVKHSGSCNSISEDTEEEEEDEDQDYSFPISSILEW
The target in test [6] is Fibroblast growth factor 2 (Homo sapiens) (UniProt P09038). As to the kind of experiment: FGF2 binders on small-molecule microarrays, primary screen, biochemical, small-molecule microarray, 635/667 nm fluorescence (AID 1133). As to conditions: small-molecule microarray binding, FGF2, fluorescence 635/667; higher = more signal.
Chain of Fibroblast growth factor 2 (Homo sapiens) (P09038 whole entry, looked up): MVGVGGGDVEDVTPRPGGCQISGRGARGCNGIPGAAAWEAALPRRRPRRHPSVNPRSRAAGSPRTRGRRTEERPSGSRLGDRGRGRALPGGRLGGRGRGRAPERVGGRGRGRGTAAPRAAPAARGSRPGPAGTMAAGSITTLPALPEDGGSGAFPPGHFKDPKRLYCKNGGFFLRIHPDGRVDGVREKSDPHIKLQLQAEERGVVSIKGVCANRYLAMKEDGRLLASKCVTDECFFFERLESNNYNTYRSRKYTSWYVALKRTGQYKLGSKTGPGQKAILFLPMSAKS
A short description of test [7]: mitochondrial membrane potential change in A549 cells, profiling panel, cell-based, JC-1 fluorescence, basal, 24 h, 100 nL (AID 1138).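 Further: A549 lung adenocarcinoma cells under basal conditions with no added stimulus; test concentration not given here.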 As to conditions: higher = more signal.
In test [8] the test system is Lefty1. Briefly: Lefty1 binders on small-molecule microarrays, primary screen, biochemical, small-molecule microarray, 635/667 nm fluorescence (AID 1139). Conditions: small-molecule microarray binding, fluorescence 635/667; higher = more signal.
The test system of test [9] is wheat germ agglutinin (Triticum aestivum), Alexa647-labelled. As to the kind of experiment: wheat germ agglutinin binders on compound microarrays, profiling panel, artefact control for SMM control-protein annotation, biochemical, small-molecule microarray, 635/667 nm fluorescence (AID 1140).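 Further: score merges 667 nm feature emission with signal to noise over triplicate slides.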 As to conditions: WGA-A647 binding, 635 nm fluorescence, higher = more signal.

The target in test [10] is Luciferin 4-monooxygenase (Photinus pyralis) (UniProt P08659). Briefly: firefly luciferase enzyme inhibitors, primary screen, biochemical, luminescence, purified enzyme, 2006 set (AID 1141).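 Further: cell-free assay with purified firefly luciferase at 100 ng per well in PBS; test concentration not given here.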 Conditions: SteadyGlo luminescence, 30 min, higher = more signal, called active from +8 up or from −8 down.
Chain of Luciferin 4-monooxygenase (Photinus pyralis) (P08659 whole entry, looked up): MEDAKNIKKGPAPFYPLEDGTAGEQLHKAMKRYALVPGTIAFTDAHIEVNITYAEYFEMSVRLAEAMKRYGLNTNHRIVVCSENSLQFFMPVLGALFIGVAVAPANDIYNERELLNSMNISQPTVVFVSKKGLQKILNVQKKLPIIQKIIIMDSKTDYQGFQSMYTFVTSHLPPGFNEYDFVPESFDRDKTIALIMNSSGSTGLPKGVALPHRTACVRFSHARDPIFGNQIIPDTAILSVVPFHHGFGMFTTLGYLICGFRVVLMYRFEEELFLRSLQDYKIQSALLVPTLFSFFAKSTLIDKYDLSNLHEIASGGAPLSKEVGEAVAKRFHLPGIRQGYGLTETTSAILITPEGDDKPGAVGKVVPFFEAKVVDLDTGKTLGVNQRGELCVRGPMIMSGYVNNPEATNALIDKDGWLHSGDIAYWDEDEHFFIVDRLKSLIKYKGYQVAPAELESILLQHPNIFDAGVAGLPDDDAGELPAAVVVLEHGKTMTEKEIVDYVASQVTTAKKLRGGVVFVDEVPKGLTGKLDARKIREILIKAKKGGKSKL
Test [11] deals with Wnt5a (protein binding on small-molecule microarray). Briefly: Wnt5a binders on small-molecule microarray, primary screen, biophysical, 635/667 nm fluorescence (AID 1142).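 Further: fluorescence read at 667 nm with signal to noise per printed feature.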 As to conditions: 635 nm fluorescence, higher = more signal.
Test [12] is described as follows: cell viability in Huh7 cells, primary screen, cytotoxicity control for HCV replication inhibitor project, CellTiter-Glo luminescence, basal, 48 h (AID 1143).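 Further: Huh7 hepatoma cells carrying a hepatitis C replication reporter with no stimulus; test concentration not given here.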 Conditions: Huh7 HCV replicon, higher = more signal, called active from +8 up or from −8 down.
Test [13] can be described thus: P. aeruginosa biofilm formation inhibitors, primary screen, PAO1 strain, BacTiter-Glo luminescence, LB-PBS (AID 1144). Conditions: 12 h, higher = more signal.
A short description of test [14]: CREB reporter modulators without forskolin, primary screen, cell-based, PC12, CRE-LacZ reporter, unstimulated (AID 1145). Conditions: no forskolin, luminescence, 4.5 h, higher = more signal, called active from +8 up or from −8 down.
Test [15] in a line: CREB reporter modulators under forskolin, primary screen, cell-based, PC12, CRE-LacZ reporter, forskolin-stimulated (AID 1146).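 Further: PC12 cells with 6xCRE LacZ reporter stimulated by forskolin 10 µM; beta-galactosidase reporter signal reflecting CREB driven transcription.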 As to conditions: luminescence, 4.5 h, higher = more signal, called active from +8 up or from −8 down.
Test [16] deals with Streptavidin (Streptomyces avidinii) (UniProt P22629). Briefly: streptavidin binders on small-molecule microarray, primary screen, artefact control for SMM compound annotation, biophysical, 635/667 nm fluorescence (AID 1147).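 Further: signal reflects streptavidin binding to arrayed compounds as a control protein.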 As to conditions: streptavidin binding, higher = more signal.
Chain of Streptavidin (Streptomyces avidinii) (P22629 whole entry, looked up): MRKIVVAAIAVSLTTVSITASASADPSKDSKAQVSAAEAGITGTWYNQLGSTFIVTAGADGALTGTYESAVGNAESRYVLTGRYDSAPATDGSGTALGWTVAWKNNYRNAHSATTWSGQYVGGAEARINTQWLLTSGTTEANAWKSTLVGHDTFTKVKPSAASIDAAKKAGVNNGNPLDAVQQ
The nature of test [17]: small-molecule binders of probe aInhba, primary screen, biochemical, small-molecule microarray, 635/667 nm fluorescence (AID 1148).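 Further: score merges 667nm spot fluorescence with signal-to-noise for antibody binding to printed compounds.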 Conditions: higher = more signal.
Test [18] concerns the target Torsin-1A (Homo sapiens) (UniProt O14656). As to the kind of experiment: torsin A binders from cell lysate, primary screen, small-molecule microarray, wild-type, 635/667 nm (AID 1149). Conditions: COS7 hTOR1A-WT lysate, 635 nm fluorescence, higher = more signal.
Test [19] has the same target. Briefly: small-molecule binders of mutant TOR1A in lysate, primary screen, cell lysate, small-molecule microarray, COS7 lysate, 635/667 nm fluorescence (AID 1150).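 Further: score pools 667 nm emission and signal to noise measuring lysate protein binding.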 As to conditions: COS7 hTOR1A mutant lysate, 635 nm fluorescence, higher = more signal.
Test [20] relates to Sonic hedgehog protein (Shh). As to the kind of experiment: small-molecule binders of Shh protein, primary screen, biochemical, small-molecule microarray, 635/667 nm fluorescence (AID 1151).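 Further: Shh protein binding to compounds spotted on small-molecule microarray slides; score combines spot fluorescence intensity with signal-to-noise across triplicate slides.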 As to conditions: small-molecule microarray binding, 635 nm fluorescence; higher = more signal.

Chain of Torsin-1A (Homo sapiens) (O14656 whole entry, looked up): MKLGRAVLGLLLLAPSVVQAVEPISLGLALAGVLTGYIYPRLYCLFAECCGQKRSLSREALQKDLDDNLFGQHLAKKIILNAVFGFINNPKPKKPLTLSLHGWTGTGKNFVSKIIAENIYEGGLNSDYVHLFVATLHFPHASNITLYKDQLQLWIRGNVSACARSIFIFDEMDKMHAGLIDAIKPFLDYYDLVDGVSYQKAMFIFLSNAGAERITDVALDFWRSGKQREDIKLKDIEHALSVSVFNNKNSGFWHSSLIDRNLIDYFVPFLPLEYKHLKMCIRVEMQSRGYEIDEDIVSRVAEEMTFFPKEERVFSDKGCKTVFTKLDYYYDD

As for `CCOC(=O)C[C@H]1[C@H](OC(=O)c2cc3ccccc3oc2=O)[C@@H](NC(=O)c2ccc3ccccc3c2)c2cc(OCCCO)ccc2N1C(=O)c1ccccc1`, the composite z-score worked out at 0.138 in [1]; 1.2 in [2]; 0.482 in test [3]; 0.414 in [4]; 1.08 in [5]; 0.512 in test [6]. Moreover, the composite z-score in [8] was 1.09; in test [9] it was 0.357; in [11], 0.406; in [16], 0.976; in test [17] it was -0.0405; in test [18], 1.14. Also, the values for the composite z-score in test [19] and in test [20] were 1.11 and 1.54, respectively. Besides, the z-score is -0.59 in [7]; 0.151 (inactive) in [10]; -3.04 (inactive) in [12]; 1.4 (inactive) in [13]; 9.27 (active) in test [14]; 0.368 (inactive) in [15].
Regarding `C=C[C@H](OC)[C@@H](OC(=O)Nc1ccc(SC)cc1)c1ccc(OCCO)cc1`, the composite z-score in test [1] is 3.12; in test [2] it was 1.22; in test [3] it was 0.39; in test [4], -0.332; in [5] it was 0.236; in test [6], 0.453. Also, the composite z-score in test [8] was -0.444; in [9], 0.833; in test [11], 0.712; in test [16], -0.414; in [17], -0.123; in [18], 0.212. Besides, the values for the composite z-score in test [19] and in test [20] were 0.792 and 0.255, respectively. The z-score in test [7] is -1.56; in test [10], -1.94 (inactive); in test [12] it was -1.24 (inactive); in [13], -1.2 (inactive); in test [14], 1.55 (inactive); in test [15], -0.648 (inactive).
As to `CN(C)CCCCCCNC(=O)[C@@H]1C[C@@H]2C(=O)N[C@@H](Cc3ccccc3)C(=O)N2[C@@H]1c1cccc(OCCO)c1`, the composite z-score in test [1] came to 2.13; in test [2], 1.05; in test [3] it was 1.81; in test [4], 0.105; in test [5] it was 0.699; in test [6], 0.886. In addition, the composite z-score in test [8] is 0.729; in [9] it was 0.346; in test [11], 0.154; in [16], 0.0978; in test [17] it was -0.0209; in [18], 1.15. In addition, the composite z-score in [19] stood at 0.885; in test [20], 1.28. The z-score in test [7] is -0.37; in [10], -0.0196 (inactive); in [12], 0.59 (inactive); in [13], 0.0305 (inactive); in test [14], -0.122 (inactive); in [15], -1.29 (inactive).
Consider `O=C(NCC(O)CO)[C@@]1(Cc2ccccc2)COC(c2ccc(OCCCO)cc2)=N1` (stereo not given in full), for which the composite z-score in test [1] is 0.0139; in test [2] it was 0.0528; in test [3], 0.216; in [4] it was 0.531; in test [5], -0.453; in test [6], 0.0393. Also, the composite z-score in test [8] was -0.743; in [9], 0.488; in test [11], 0.0149; in [16] it was -0.131; in test [17], 0.124; in test [18], -0.0598. Further, the composite z-score is 0.0184 in [19] and -0.342 in test [20]. Besides, the z-score in test [7] is -0.165; in test [10], 0.37 (inactive); in [12] it was -0.0858 (inactive); in [13] it was 0.741 (inactive); in test [14], 0.895 (inactive); in test [15], -0.18 (inactive).
Take `CC(C)C(=C=CC[C@H](O)c1ccccc1OCCO)CCO`: the composite z-score in test [1] is 0.526; in test [2], 0.0618; in [3], 0.101; in [4] it was 0.217; in [5] it was 0.0251; in [6], 0.465. Moreover, the composite z-score was 0.653 in test [8]; 0.417 in test [9]; -0.0207 in test [11]; -0.366 in test [16]; -0.101 in [17]; -0.0451 in test [18]. In addition, the composite z-score in test [19] was found to be 0.408; in test [20], 0.569. For the same compound, the z-score in test [7] was 0.205; in test [10] it was 0.27 (inactive); in test [12] it was -0.334 (inactive); in test [13] it was 0.00427 (inactive); in [14] it was 2.14 (inactive); in test [15], 1.49 (inactive).
